Test results taken from PubChem BioAssay AID1159580 (chemical genetic matrix, 2015).
Values joined by “and” are separate entries in the source; they are usually repeats but may differ in a detail not shown here. Identical values can stand only once. The campaign covered roughly 5,500 compounds. About 2,000 (36%) were called active. Inconclusive results (about 18%) are left out. Some of the results follow. A number with no mark means an inactive call. No stated cut-off is given here; in the data, active means normalized growth mostly below about 0.91 (no sharp cut-off); inconclusive means no clear call, values can overlap the other calls; inactive means mostly above about 0.92.

Test: chemical genetic growth profiling, strain panel (AID 1159580);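 further: tested at 20 µM; growth read once vehicle control cultures reached saturation at 30 °C; 1 = growth at the plate median or of vehicle wells; lower values mean less growth of the strain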
Details: growth OD
[1] = S. cerevisiae deletion strains, locus YAL013W, strain DEP1, hits give low values
[2] = S. cerevisiae deletion strains, locus YBR229C, strain ROT2, hits give low values
[3] = S. cerevisiae deletion strains, locus YDL101C, strain DUN1, hits give low values
[4] = S. cerevisiae deletion strains, locus YDL134C, strain PPH21, hits give low values
[5] = S. cerevisiae deletion strains, locus YDR150W, strain NUM1, hits give low values
[6] = S. cerevisiae deletion strains, locus YEL061C, strain CIN8, hits give low values
[7] = S. cerevisiae deletion strains, locus YGR078C, strain PAC10, hits give low values
[8] = S. cerevisiae deletion strains, locus YGR229C, strain SMI1, hits give low values
[9] = S. cerevisiae deletion strains, locus YHR030C, strain SLT2, hits give low values
[10] = S. cerevisiae deletion strains, locus YHR087W, strain rtc3, hits give low values
[11] = S. cerevisiae deletion strains, locus YJR043C, strain POL32, hits give low values
[12] = S. cerevisiae deletion strains, locus YJR075W, strain HOC1, hits give low values
[13] = S. cerevisiae deletion strains, locus YKL190W, strain CNB1, hits give low values
[14] = S. cerevisiae deletion strains, locus YLR039C, strain RIC1, hits give low values
[15] = S. cerevisiae deletion strains, locus YLR058C, strain SHM2 (second series), hits give low values
[16] = S. cerevisiae deletion strains, locus YLR085C, strain ARP6, hits give low values
[17] = S. cerevisiae deletion strains, locus YLR262C, strain YPT6, hits give low values
[18] = S. cerevisiae deletion strains, locus YML094W, strain GIM5, hits give low values
[19] = S. cerevisiae deletion strains, locus YMR219W, strain ESC1, hits give low values
[20] = S. cerevisiae deletion strains, locus YMR263W, strain SAP30, hits give low values
[21] = S. cerevisiae deletion strains, locus YMR307W, strain GAS1, hits give low values
[22] = S. cerevisiae deletion strains, locus YNL153C, strain GIM3, hits give low values
[23] = S. cerevisiae deletion strains, locus YNL298W, strain CLA4 (second series), hits give low values
[24] = S. cerevisiae deletion strains, locus YNL322C, strain KRE1, hits give low values
[25] = S. cerevisiae deletion strains, locus YNR030W, strain Alg12, hits give low values
[26] = S. cerevisiae deletion strains, locus YPL055C, strain LGE1, hits give low values
[27] = S. cerevisiae deletion strains, locus YPL241C, strain CIN2, hits give low values
[28] = S. cerevisiae deletion strains, locus YPR135W, strain CTF4, hits give low values
[29] = S. cerevisiae deletion strains, locus YOL006C, strain TOP1, hits give low values
[30] = S. cerevisiae strains, strain wild type, hits give low values

O=C(NNC(=S)Nc1cccc(Cl)c1)c1ccncc1
normalized growth [1]: 0.977
normalized growth [2]: 0.996
normalized growth [3]: 0.983
normalized growth [4]: 0.995
normalized growth [5]: 0.95
normalized growth [6]: 1
normalized growth [7]: 0.983
normalized growth [8]: 0.997
normalized growth [9]: 1
normalized growth [10]: 1
normalized growth [11]: 0.98
normalized growth [12]: 1.01
normalized growth [13]: 1.01
normalized growth [14]: 1.04
normalized growth [15]: 0.981
normalized growth [16]: 0.989
normalized growth [17]: 0.99
normalized growth [18]: 1.01
normalized growth [19]: 0.991
normalized growth [20]: 0.994
normalized growth [21]: 1.02
normalized growth (S. cerevisiae deletion strains, locus YNL128W, strain TEP1, hits give low values): 0.995
normalized growth [22]: 0.986
normalized growth [23]: 0.965
normalized growth [24]: 0.991
normalized growth [25]: 0.951
normalized growth [26]: 0.914
normalized growth [27]: 0.992
normalized growth [28]: 0.938

O=C(NNC(=S)Nc1cccc(Cl)c1)C1CC1
normalized growth [1]: 0.987
normalized growth [2]: 0.951
normalized growth [3]: 0.963
normalized growth [4]: 0.99
normalized growth [5]: 0.917
normalized growth [6]: 0.857 (active)
normalized growth [7]: 0.956
normalized growth [8]: 1
normalized growth [9]: 0.489 (active)
normalized growth [10]: 0.986
normalized growth (S. cerevisiae deletion strains, locus YJL187C, strain SWE1, hits give low values): 0.967
normalized growth [11]: 0.942
normalized growth [12]: 0.986
normalized growth [13]: 0.913 (active)
normalized growth [14]: 0.749 (active)
normalized growth [15]: 0.998
normalized growth [16]: 0.673 (active)
normalized growth [17]: 0.949
normalized growth [18]: 0.796 (active)
normalized growth [19]: 0.988
normalized growth [20]: 0.975
normalized growth [21]: 0.684
normalized growth [22]: 0.965
normalized growth [23]: 0.782 (active)
normalized growth [24]: 1.05
normalized growth [25]: 0.859 (active)
normalized growth [29]: 0.384 (active)
normalized growth [26]: 0.735 (active)
normalized growth [27]: 0.784 (active)
normalized growth [28]: 0.69
normalized growth [30]: 0.953

C[C@@H]1O[C@@H](O[C@H]2[C@H](Oc3cc(O)c4c(=O)cc(-c5ccc(O)cc5)oc4c3)O[C@H](CO)[C@@H](O)[C@@H]2O)[C@H](O)[C@H](O)[C@H]1O
normalized growth [1]: 0.994
normalized growth (S. cerevisiae deletion strains, locus YBR021W, strain FUR4, hits give low values): 1
normalized growth [2]: 1
normalized growth (S. cerevisiae deletion strains, locus YCL029C, strain bik1, hits give low values): 0.977
normalized growth (S. cerevisiae deletion strains, locus YDL035C, strain GPR1, hits give low values): 1
normalized growth (S. cerevisiae deletion strains, locus YDL074C, strain BRE1, hits give low values): 0.933
normalized growth [3]: 0.998
normalized growth [4]: 1.07
normalized growth (S. cerevisiae deletion strains, locus YDL185W, strain tfp1, hits give low values): 0.95
normalized growth (S. cerevisiae deletion strains, locus YDL192W, strain arf1, hits give low values): 0.998
normalized growth (S. cerevisiae deletion strains, locus YDR101C, strain arx1, hits give low values): 0.937
normalized growth (S. cerevisiae deletion strains, locus YDR162C, strain NBP2, hits give low values): 1.01
normalized growth (S. cerevisiae deletion strains, locus YDR318W, strain mcm21, hits give low values): 1
normalized growth (S. cerevisiae deletion strains, locus YDR388W, hits give low values): 0.996
normalized growth (S. cerevisiae deletion strains, locus YDR502C, strain sam2, hits give low values): 0.99
normalized growth [6]: 1
normalized growth (S. cerevisiae deletion strains, locus YER110C, hits give low values): 0.982
normalized growth (S. cerevisiae deletion strains, locus YER155C, strain BEM2, hits give low values): 0.991
normalized growth (S. cerevisiae deletion strains, locus YER167W, strain BCK2, hits give low values): 0.994
normalized growth (S. cerevisiae deletion strains, locus YGL078C, strain dbp3, hits give low values): 0.981
normalized growth (S. cerevisiae deletion strains, locus YGL086W, strain mad1, hits give low values): 0.954
normalized growth (S. cerevisiae deletion strains, locus YGL248W, strain PDE1, hits give low values): 1.02
normalized growth (S. cerevisiae deletion strains, locus YGR135W, strain pre9, hits give low values): 1.02
normalized growth (S. cerevisiae deletion strains, locus YGR252W, strain gcn5, hits give low values): 1.11
normalized growth [9]: 0.989 and 1.02
normalized growth (S. cerevisiae deletion strains, locus YHR079C, strain IRE1 (second series), hits give low values): 0.976
normalized growth (S. cerevisiae deletion strains, locus YHR079C, strain IRE1, hits give low values): 1.03
normalized growth (S. cerevisiae deletion strains, locus YHR094C, strain hxt1, hits give low values): 0.99
normalized growth (S. cerevisiae deletion strains, locus YHR129C, strain ARP1, hits give low values): 1.02
normalized growth (S. cerevisiae deletion strains, locus YHR200W, strain rpn10, hits give low values): 0.988
normalized growth (S. cerevisiae deletion strains, locus YIL066C, strain RNR3, hits give low values): 0.994
normalized growth (S. cerevisiae deletion strains, locus YIL073C, strain SPO22, hits give low values): 0.981
normalized growth (S. cerevisiae deletion strains, locus YIL125W, strain kgd1, hits give low values): 0.972
normalized growth (S. cerevisiae deletion strains, locus YIR030C, strain dcg1, hits give low values): 0.983
normalized growth (S. cerevisiae deletion strains, locus YJL095W, strain BCK1, hits give low values): 1.03 and 0.992
normalized growth (S. cerevisiae deletion strains, locus YJL134W, strain LCB3, hits give low values): 0.992
normalized growth (S. cerevisiae deletion strains, locus YJL168C, strain set2, hits give low values): 1
normalized growth (S. cerevisiae deletion strains, locus YJL187C, strain SWE1 (second series), hits give low values): 0.995
normalized growth [11]: 0.993
normalized growth (S. cerevisiae deletion strains, locus YJR066W, strain TOR1, hits give low values): 0.981
normalized growth (S. cerevisiae deletion strains, locus YKL009W, strain mrt4, hits give low values): 0.955
normalized growth (S. cerevisiae deletion strains, locus YKL068W, hits give low values): 0.987
normalized growth (S. cerevisiae deletion strains, locus YKL085W, strain MDH1 (second series), hits give low values): 0.981
normalized growth (S. cerevisiae deletion strains, locus YKL085W, strain MDH1, hits give low values): 0.981
normalized growth (S. cerevisiae deletion strains, locus YKR001C, strain vps1, hits give low values): 0.982
normalized growth [14]: 0.963
normalized growth (S. cerevisiae deletion strains, locus YLR058C, strain SHM2, hits give low values): 0.998
normalized growth (S. cerevisiae deletion strains, locus YLR102C, strain apc9, hits give low values): 0.987
normalized growth (S. cerevisiae deletion strains, locus YLR113W, strain HOG1, hits give low values): 0.967
normalized growth [17]: 0.95
normalized growth (S. cerevisiae deletion strains, locus YLR268W, strain sec22, hits give low values): 0.951
normalized growth (S. cerevisiae deletion strains, locus YLR330W, strain CHS5, hits give low values): 0.979
normalized growth (S. cerevisiae deletion strains, locus YLR342W, strain FKS1 (second series), hits give low values): 1.01
normalized growth (S. cerevisiae deletion strains, locus YLR371W, strain rom2, hits give low values): 0.98
normalized growth (S. cerevisiae deletion strains, locus YLR418C, strain cdc73, hits give low values): 1.01
normalized growth (S. cerevisiae deletion strains, locus YML016C, strain PPZ1, hits give low values): 0.995
normalized growth (S. cerevisiae deletion strains, locus YML032C, strain rad52, hits give low values): 1.04
normalized growth (S. cerevisiae deletion strains, locus YML124C, strain tub3, hits give low values): 0.978
normalized growth (S. cerevisiae deletion strains, locus YMR078C, strain ctf18, hits give low values): 0.975
normalized growth (S. cerevisiae deletion strains, locus YMR223W, strain ubp8, hits give low values): 1
normalized growth [20]: 0.985
normalized growth [21]: 1.05
normalized growth (S. cerevisiae deletion strains, locus YNL067W, strain RPL9B, hits give low values): 0.999
normalized growth (S. cerevisiae deletion strains, locus YNL183C, strain NPR1, hits give low values): 0.963
normalized growth (S. cerevisiae deletion strains, locus YNL233W, strain BNI4, hits give low values): 0.988
normalized growth (S. cerevisiae deletion strains, locus YNL250W, strain rad50, hits give low values): 0.955
normalized growth (S. cerevisiae deletion strains, locus YNL271C, strain bni1, hits give low values): 0.981
normalized growth (S. cerevisiae deletion strains, locus YNL298W, strain CLA4, hits give low values): 0.991
normalized growth (S. cerevisiae deletion strains, locus YNL307C, strain MCK1, hits give low values): 0.971
normalized growth (S. cerevisiae deletion strains, locus YNR052C, strain pop2, hits give low values): 1.01
normalized growth [29]: 0.99
normalized growth (S. cerevisiae deletion strains, locus YOL012C, strain htz1): 0.768
normalized growth (S. cerevisiae deletion strains, locus YOL147C, strain pex11, hits give low values): 0.992
normalized growth (S. cerevisiae deletion strains, locus YOR061W, strain CKA2, hits give low values): 0.997
normalized growth (S. cerevisiae deletion strains, locus YOR069W, strain VPS5, hits give low values): 0.994
normalized growth (S. cerevisiae deletion strains, locus YOR136W, strain idh2, hits give low values): 0.965
normalized growth (S. cerevisiae deletion strains, locus YOR144C, strain elg1, hits give low values): 0.996
normalized growth (S. cerevisiae deletion strains, locus YOR184W, strain ser1, hits give low values): 0.993
normalized growth (S. cerevisiae deletion strains, locus YOR231W, strain MKK1, hits give low values): 0.989
normalized growth (S. cerevisiae deletion strains, locus YOR316C, strain cot1, hits give low values): 0.981
normalized growth (S. cerevisiae deletion strains, locus YPL256C, strain CLN2, hits give low values): 1
normalized growth (S. cerevisiae deletion strains, locus YPR119W, strain clb2, hits give low values): 0.978
normalized growth (S. cerevisiae deletion strains, locus YPR141C, strain kar3, hits give low values): 0.986
normalized growth (S. cerevisiae deletion strains, locus YPR163C, strain tif3, hits give low values): 0.992
normalized growth (S. cerevisiae deletion strains, locus YPR167C, strain met16, hits give low values): 0.981
normalized growth (S. cerevisiae deletion strains, strain wtn01, hits give low values): 0.948
normalized growth [30]: 0.998

CC(C)(C)NCC(O)COc1cccc2[nH]c(=O)[nH]c12 (stereo not given)
normalized growth (S. cerevisiae deletion strains, locus YAL040C, strain CLN3, hits give low values): 1.02
normalized growth (S. cerevisiae deletion strains, locus YCL061C, strain MRC1 (second series), hits give low values): 1.01
normalized growth [5]: 1
normalized growth (S. cerevisiae deletion strains, locus YDR363W, strain ESC2, hits give low values): 1.01
normalized growth (S. cerevisiae deletion strains, locus YER002W, strain NOP16, hits give low values): 1.02
normalized growth [12]: 1.01
normalized growth [20]: 1
normalized growth (S. cerevisiae deletion strains, locus YNL175C, strain NOP13, hits give low values): 1.03
normalized growth (S. cerevisiae deletion strains, locus YNL197C, strain WHI3, hits give low values): 1.02
normalized growth (S. cerevisiae deletion strains, locus YNL224C, strain SQS1, hits give low values): 0.991
normalized growth [24]: 1.03
normalized growth (S. cerevisiae deletion strains, locus YOR083W, strain WHI5 (second series), hits give low values): 0.988
normalized growth [27]: 1
